# Measured values reported in PubChem BioAssay (NCATS).
# Results filed as inconclusive are left out. Values without a mark were called inactive. Activity calls are given as the source filed them. Calls follow the shape of the dose curve; as a rule, active = well fitted cell-killing curve with a large enough effect; inconclusive = small, poorly fitted or top-dose-only effect, or effect the other way; inactive = flat fitted curve, though single readings scatter.
# Test system: C33A
# Assay: Primary qHTS to identify gynecologic anti-cancer compounds using libraries of approved drugs and bioactive compounds (AID 1345084); also: nearly all actives have a fitted effect of over 55% in size
# Settings: Gynecologic cancer cell panel viability, ATPlite luminescence, 48 h; series mostly up to 57.5 µM; activity change, negative = cytotoxicity: at the top concentration
# Outline: (§1)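 In this quantitative HTS, cell killing is estimated from loss of ATP-dependent luciferase light. Cells see five compound concentrations over a 48 h exposure.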
# % is scaled to controls: 0 for no effect and ±100 for the full control effect; potency is read from the fitted curve at half-maximal effect.
SMILES,"activity change, negative = cytotoxicity",Potency
CC(=O)Oc1ccc(C)cc1,0.237%,–
CC(C)(C)NC[C@H](O)COc1nsnc1N1CCOCC1,2.05%,–
Cc1ncc(CO)c(C=O)c1O,16.4%,–
CN(C)CCN1C(=O)c2ccccc2N(C)c2ccccc21,3.65%,–
CC[C@]12CCCN3CCc4c(n(c5ccccc45)C(=O)C1)[C@@H]32,–,inactive
COc1cc(C)nc(-n2nc(C)cc2OC)n1,3.82%,–
O=C1C(O)=C(O)C(=O)C(O)=C1O,-5.24%,–
CCCCCCCCCCCCSCCOCCO,-1.29%,–
COc1ccc(C(=O)c2ccccc2)c(O)c1,-12.2%,–
OC[C@H]1O[C@@H]2O[C@H]3[C@H](O)[C@@H](O)[C@@H](O[C@H]4[C@H](O)[C@@H](O)[C@@H](O[C@H]5[C@H](O)[C@@H](O)[C@@H](O[C@H]6[C@H](O)[C@@H](O)[C@@H](O[C@H]7[C@H](O)[C@@H](O)[C@@H](O[C@H]8[C@H](O)[C@@H](O)[C@@H](O[C@H]1[C@H](O)[C@H]2O)O[C@@H]8CO)O[C@@H]7CO)O[C@@H]6CO)O[C@@H]5CO)O[C@@H]4CO)O[C@@H]3CO,23.7%,–
C#C[C@]1(OC(C)=O)CC[C@H]2[C@@H]3CCC4=C/C(=N/O)CC[C@@H]4[C@H]3CC[C@@]21CC,0.783%,–
CCCCCCCC/C=C\CCCCCCCCN,8.34%,–
N#CCC(=O)NN,0.456%,–
C#C[C@]1(O)CC[C@H]2[C@@H]3CCC4=CC(=O)CC[C@@H]4[C@H]3CC[C@@]21CC,-19.2%,–
CN1CCC(OC(c2ccccc2)c2ccccc2)CC1,-1.74%,–
CCN[C@@H]1C[C@H](N)[C@@H](OC2OC(CN)=CCC2N)[C@H](O)[C@H]1O[C@H]1OC[C@](C)(O)[C@H](NC)[C@H]1O (stereo not given in full),4.69% [at 0.462 µM],–
O=C(c1ccc(F)cc1)C1CCN(CCn2c(=S)[nH]c3ccccc3c2=O)CC1,-19.6%,–

SMILES,"activity change, negative = cytotoxicity",Potency
CC(=O)N[C@@H](CCC(=O)O)C(=O)O,-1.58%,–
CCCc1ncc(C[n+]2ccccc2C)c(N)n1,15.9%,–
COc1cc(O)c(C(=O)c2ccccc2)cc1S(=O)(=O)O,-1.09%,–
CCN(CC)CCOC(=O)C1(c2ccccc2)CCCC1,-7.02%,–
CCC(Cc1c(I)cc(I)c(N)c1I)C(=O)O (stereo not given),-3.37%,–
OC[C@H]1O[C@@H](Oc2ccc(O)cc2)[C@H](O)[C@@H](O)[C@@H]1O,-3.99%,–
Cc1cccc(C)c1NC(=O)CN1CCCCCC1,12%,–
Nc1ccc(S(=O)(=O)NCc2ccccc2)cc1,-13%,–
CCN(CC)CCOc1ccc2c(c1)C(=O)c1cc(OCCN(CC)CC)ccc1-2,–,17.8 µM (active)
CCc1oc2ccccc2c1C(=O)c1cc(I)c(O)c(I)c1,4.74%,–
O=C(O)CCNC(=O)c1ccccc1,-1.39%,–
CCCCC(CC)COC(=O)/C=C/c1ccc(OC)cc1 (stereo not given),1.49%,–
COc1cc(NS(=O)(=O)c2ccc(N)cc2)ncn1,22.8%,–
C[C@]12CCC(=O)C=C1C=C[C@@H]1[C@@H]2CC[C@@]2(C)[C@H]1CC[C@@]21CCC(=O)O1,-28.6%,–
Cc1ccc2c(Br)cc(Br)c(O)c2n1,–,20 µM (active)
C=C[C@@]1(C)CC(=O)[C@]2(O)[C@@]3(C)[C@@H](O)CCC(C)(C)[C@@H]3[C@H](O)[C@H](OC(C)=O)[C@@]2(C)O1,2.85%,–

# Test system: CAOV3
# Assay: as above
# Settings: Gynecologic cancer cell panel viability, ATPlite luminescence, 48 h; series mostly up to 57.5 µM; activity change, negative = cytotoxicity: at the top concentration
# Outline: as §1
row,SMILES,"activity change, negative = cytotoxicity"
1,CC(=O)Oc1ccc(C)cc1,-9.98%
2,CC(C)(C)NC[C@H](O)COc1nsnc1N1CCOCC1,6.18%
3,Cc1ncc(CO)c(C=O)c1O,6.92%
4,COc1cc(C)nc(-n2nc(C)cc2OC)n1,-2.58%
5,O=C1C(O)=C(O)C(=O)C(O)=C1O,-3.8%
6,COc1ccc(C(=O)c2ccccc2)c(O)c1,1.86%
7,OC[C@H]1O[C@@H]2O[C@H]3[C@H](O)[C@@H](O)[C@@H](O[C@H]4[C@H](O)[C@@H](O)[C@@H](O[C@H]5[C@H](O)[C@@H](O)[C@@H](O[C@H]6[C@H](O)[C@@H](O)[C@@H](O[C@H]7[C@H](O)[C@@H](O)[C@@H](O[C@H]8[C@H](O)[C@@H](O)[C@@H](O[C@H]1[C@H](O)[C@H]2O)O[C@@H]8CO)O[C@@H]7CO)O[C@@H]6CO)O[C@@H]5CO)O[C@@H]4CO)O[C@@H]3CO,-25.5%
8,N#CCC(=O)NN,-5.96%
9,CN1CCC(OC(c2ccccc2)c2ccccc2)CC1,-2.3%
10,CCN[C@@H]1C[C@H](N)[C@@H](OC2OC(CN)=CCC2N)[C@H](O)[C@H]1O[C@H]1OC[C@](C)(O)[C@H](NC)[C@H]1O (stereo not given in full),0% [at 0.462 µM]
11,CC(=O)N[C@@H](CCC(=O)O)C(=O)O,3.91%
12,COc1cc(O)c(C(=O)c2ccccc2)cc1S(=O)(=O)O,-2.87%
13,CCN(CC)CCOC(=O)C1(c2ccccc2)CCCC1,-7.74%
14,CCC(Cc1c(I)cc(I)c(N)c1I)C(=O)O (stereo not given),-18.8%
15,OC[C@H]1O[C@@H](Oc2ccc(O)cc2)[C@H](O)[C@@H](O)[C@@H]1O,-7.65%
16,Nc1ccc(S(=O)(=O)NCc2ccccc2)cc1,-1.3%
17,CCc1oc2ccccc2c1C(=O)c1cc(I)c(O)c(I)c1,3.27%
18,O=C(O)CCNC(=O)c1ccccc1,-0.079%
19,CCCCC(CC)COC(=O)/C=C/c1ccc(OC)cc1 (stereo not given),-4.97%
20,COc1cc(NS(=O)(=O)c2ccc(N)cc2)ncn1,-0.881%
21,C[C@]12CCC(=O)C=C1C=C[C@@H]1[C@@H]2CC[C@@]2(C)[C@H]1CC[C@@]21CCC(=O)O1,-8.9%
22,C=C[C@@]1(C)CC(=O)[C@]2(O)[C@@]3(C)[C@@H](O)CCC(C)(C)[C@@H]3[C@H](O)[C@H](OC(C)=O)[C@@]2(C)O1,-19.5%
